Results from PubChem BioAssay (NCI).
This is part of a sample that, as a whole, favours compounds with a hit. Of some 83,000 tested, about 20% had one in any assay.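 Single-dose data. Exposure time 48 hours. Values below 10 considered active.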 Values without a mark were called inactive. Activity calls are given as the source filed them.

Each compound was assayed on UO-31 renal (assay: NCI-60 one-dose screen, 48 h (100 = growth as untreated, 0 = no growth, -100 = all killed)). Details: 10 µM unless noted.

How did the growth turn out when `COc1ccc2c(c1)C(=O)c1c-2c(=O)n(CCCCCCC(=O)NO)c2ccccc12` was run?
Its growth is -33.8% (active).

`CCC(C)(C)C(=O)O[C@H]1C[C@@H](C)C=C2C=C[C@H](C)[C@H](CC[C@@H]3C[C@@H](O)CC(=O)O3)[C@H]21` was tested. Which growth did it give?
The growth was 52.1%.

For `CCC1=C(c2ccc(OC)cc2)C(C)(C)Oc2c1ccc(O)c2CN1CCCC1`, which growth is on record?
The growth was 31.3%.

For `CCCCCCCCCCCCCCCCCC1=NC(C)(C)CN1CCO`, which growth is on record?
Its growth is -62.9% (active).

For `COc1cc(C2C=C(c3ccc(C)cc3)Nc3nc(SC)[nH]c(=O)c32)ccc1Oc1ccnc2cc(Cl)ccc12` (stereo unspecified), which growth is on record?
Its growth is 57.8%.

With `C=C(C[C@@](O)(C(=O)Oc1ccccc1)C(=O)C1CCCCC1)c1ccccc1` as the compound, how does the growth read?
Its growth is 83.8%.

How did the growth turn out when `CCCCCCCC1(C)NC(=O)NC1=O` (stereo unspecified) was run?
Its growth is 93.8%.

Which growth does the source give for `CCOC(=O)c1c(C)c(C(=O)OCC)n(C)c1C` here?
The growth was 81.2%.

`COc1ccc(-c2cncn2-c2ccc(-c3nc4cc(OC)c(OC)c(OC)c4s3)cc2)cc1N` was tested. Which growth did it give?
The growth was 16.1%.

`CCc1[nH]nc(-c2ccc(OC)cc2)c1-c1ccccc1OCCN(CC)CC` was tested. Which growth did it give?
Its growth is 67.3%.

`COc1ncc(-c2ccc3nccc(C#CCN4CCN(S(C)(=O)=O)CC4)c3c2)cc1NS(=O)(=O)c1ccc(F)cc1F` was tested. Which growth did it give?
Its growth is 5.46% (active).

`COc1ccc2c(c1)C(=O)c1c-2c(OCCCN(C)C)nc2cc(Br)ccc12` was tested. Which growth did it give?
Its growth is -34.7% (active).

`N#Cc1c(N)[nH]c(S)c1C#N` was tested. Which growth did it give?
The growth was 88.2%.

How did the growth turn out when `CC(O)c1nc2c(c(=O)n(C)c(=O)n2C)n1C` (stereo unspecified) was run?
Its growth is 91.1%.

`Cc1ccc(NC(=O)Nc2ccc(-c3cccnc3)cc2N2CCC(CO)CC2)cc1` was tested. Which growth did it give?
The growth was 81.2%.

`CCCCCCCCCCCCCCCCN=C(CC(=O)O)C(=O)O` was tested. Which growth did it give?
The growth was 89.8%.

For `COc1ccc(CCN2CCCN3C2=Nc2ccccc2S3(=O)=O)cc1`, which growth is on record?
Its growth is 53.4%.

How did the growth turn out when `Cc1nnc(Nc2ccc(NC(=O)Nc3ccc(Cl)cc3)cc2)c2ccccc12` was run?
Its growth is 51.2%.

With `CCCCCCCCCCSc1ncnc2nc[nH]c12` as the compound, how does the growth read?
Its growth is 48.5%.

For `C=C(C[C@](O)(C(=O)/C=C/c1ccc(Cl)cc1)C(=O)OC)c1ccccc1`, which growth is on record?
Its growth is 52.6%.

For `O=C(/C=C/c1ccccc1Cl)c1ccc(O)cc1`, which growth is on record?
Its growth is 43.6%.

How did the growth turn out when `CCOC(=O)c1cc(-c2cccnc2)nc2c(Cl)cc(Cl)cc12` was run?
Its growth is 75%.

Which growth does the source give for `CN1C(=O)/C(=C/c2nc(-c3cccc(F)c3)n3ccccc23)c2ccccc21` here?
The growth was 89.8%.

`O=C1C(=O)c2ccc(Br)cc2-c2cc(Br)ccc21` was tested. Which growth did it give?
Its growth is 48.4%.

With `CCN1CCN(c2cc(-c3cn[nH]c3-c3cc(C)cc(OC)c3)nc(-c3cccnc3)n2)CC1` as the compound, how does the growth read?
Its growth is 45.8%.

Which growth does the source give for `ClC1=C(Cl)C(Cl)=C(Cl)C1=C/C=C/c1ccccc1` here?
The growth was -50.9% (active).

With `O=C(CN1CCCCC1)Sc1nnc2sc3ccccc3n12` as the compound, how does the growth read?
The growth was 68.3%.

For `CN1CCN(Cc2ccc(NC(=O)c3[nH]ncc3Nc3ccnc4ccnn34)cc2)CC1`, which growth is on record?
The growth was 71.1%.

`CC1=CC(=O)C(C(C)=Nc2ccccc2Cl)C(=O)O1` (stereo unspecified) was tested. Which growth did it give?
The growth was 95.8%.

For `CSc1ncc2ncn(C3OC(CO)C(O)C3O)c2n1` (stereo unspecified), which growth is on record?
The growth was 111%.

How did the growth turn out when `COc1ccc2nc3cc(Cl)ccc3c(Nc3cc(C(C)C)c(O)cc3C)c2c1` was run?
The growth was -6.15% (active).

`c1cnc2ccc3ncccc3c2c1` was tested. Which growth did it give?
Its growth is 76.8%.

For `O=C(Nc1ccc(Cl)cc1)Nc1ccc(Oc2nncc3ccccc23)cc1`, which growth is on record?
Its growth is -51.6% (active).

For `CCCCCCCC/C=C/CCCCCCCC1=NC(C)(C)CN1CCO`, which growth is on record?
The growth was -44.8% (active).

For `CN(CC(=O)N(Cc1ccc(C2CCCCC2)cc1)c1ccc(C(=O)O)cc1)S(=O)(=O)c1c(F)c(F)c(F)c(F)c1F`, which growth is on record?
Its growth is 81.2%.

With `CCN(CC)CCCNCCCNc1cc(OC)cc2cccnc12` as the compound, how does the growth read?
The growth was 88.1%.

The compounds below were run on TK-10 renal in the same assay as above. Details: 10 µM unless noted.

Which growth does the source give for `COc1ccc2c(c1)C(=O)c1c-2c(=O)n(CCCCCCC(=O)NO)c2ccccc12` here?
Its growth is -9.14% (active).

`CCC(C)(C)C(=O)O[C@H]1C[C@@H](C)C=C2C=C[C@H](C)[C@H](CC[C@@H]3C[C@@H](O)CC(=O)O3)[C@H]21` was tested. Which growth did it give?
The growth was 83.1%.

How did the growth turn out when `CCCCCCCCCCCCCCCCCC1=NC(C)(C)CN1CCO` was run?
The growth was -33.8% (active).

For `COc1cc(C2C=C(c3ccc(C)cc3)Nc3nc(SC)[nH]c(=O)c32)ccc1Oc1ccnc2cc(Cl)ccc12` (stereo unspecified), which growth is on record?
Its growth is 78.2%.

With `C=C(C[C@@](O)(C(=O)Oc1ccccc1)C(=O)C1CCCCC1)c1ccccc1` as the compound, how does the growth read?
Its growth is 97.7%.

How did the growth turn out when `CCCCCCCC1(C)NC(=O)NC1=O` (stereo unspecified) was run?
Its growth is 132%.

For `CCOC(=O)c1c(C)c(C(=O)OCC)n(C)c1C`, which growth is on record?
The growth was 78.4%.

Which growth does the source give for `COc1ccc(-c2cncn2-c2ccc(-c3nc4cc(OC)c(OC)c(OC)c4s3)cc2)cc1N` here?
The growth was 83.3%.

Which growth does the source give for `CCc1[nH]nc(-c2ccc(OC)cc2)c1-c1ccccc1OCCN(CC)CC` here?
Its growth is 109%.

For `COc1ncc(-c2ccc3nccc(C#CCN4CCN(S(C)(=O)=O)CC4)c3c2)cc1NS(=O)(=O)c1ccc(F)cc1F`, which growth is on record?
The growth was 12%.

Which growth does the source give for `COc1ccc2c(c1)C(=O)c1c-2c(OCCCN(C)C)nc2cc(Br)ccc12` here?
The growth was 76.7%.

With `N#Cc1c(N)[nH]c(S)c1C#N` as the compound, how does the growth read?
Its growth is 111%.

For `CC(O)c1nc2c(c(=O)n(C)c(=O)n2C)n1C` (stereo unspecified), which growth is on record?
Its growth is 113%.

For `Cc1ccc(NC(=O)Nc2ccc(-c3cccnc3)cc2N2CCC(CO)CC2)cc1`, which growth is on record?
Its growth is 16.5%.

With `CCCCCCCCCCCCCCCCN=C(CC(=O)O)C(=O)O` as the compound, how does the growth read?
The growth was 83.9%.

`COc1ccc(CCN2CCCN3C2=Nc2ccccc2S3(=O)=O)cc1` was tested. Which growth did it give?
The growth was 61.1%.

`CCCCCCCCCCSc1ncnc2nc[nH]c12` was tested. Which growth did it give?
Its growth is 82%.

With `C=C(C[C@](O)(C(=O)/C=C/c1ccc(Cl)cc1)C(=O)OC)c1ccccc1` as the compound, how does the growth read?
The growth was 64.6%.

Which growth does the source give for `O=C(/C=C/c1ccccc1Cl)c1ccc(O)cc1` here?
The growth was 78.6%.

With `CC(=O)NC1(C(=O)O)CCCC1` as the compound, how does the growth read?
Its growth is 117%.

For `CCOC(=O)c1cc(-c2cccnc2)nc2c(Cl)cc(Cl)cc12`, which growth is on record?
Its growth is 75.7%.

How did the growth turn out when `CN1C(=O)/C(=C/c2nc(-c3cccc(F)c3)n3ccccc23)c2ccccc21` was run?
Its growth is 61.7%.

How did the growth turn out when `O=C1C(=O)c2ccc(Br)cc2-c2cc(Br)ccc21` was run?
The growth was 114%.

For `CCN1CCN(c2cc(-c3cn[nH]c3-c3cc(C)cc(OC)c3)nc(-c3cccnc3)n2)CC1`, which growth is on record?
Its growth is 105%.

How did the growth turn out when `ClC1=C(Cl)C(Cl)=C(Cl)C1=C/C=C/c1ccccc1` was run?
The growth was -5.53% (active).

With `O=C(CN1CCCCC1)Sc1nnc2sc3ccccc3n12` as the compound, how does the growth read?
Its growth is 122%.

With `CN1CCN(Cc2ccc(NC(=O)c3[nH]ncc3Nc3ccnc4ccnn34)cc2)CC1` as the compound, how does the growth read?
Its growth is 103%.

`CC1=CC(=O)C(C(C)=Nc2ccccc2Cl)C(=O)O1` (stereo unspecified) was tested. Which growth did it give?
The growth was 126%.

`CSc1ncc2ncn(C3OC(CO)C(O)C3O)c2n1` (stereo unspecified) was tested. Which growth did it give?
The growth was 122%.

With `COc1ccc2nc3cc(Cl)ccc3c(Nc3cc(C(C)C)c(O)cc3C)c2c1` as the compound, how does the growth read?
Its growth is 15.7%.

For `c1cnc2ccc3ncccc3c2c1`, which growth is on record?
Its growth is 127%.

For `O=C(Nc1ccc(Cl)cc1)Nc1ccc(Oc2nncc3ccccc23)cc1`, which growth is on record?
The growth was 27.5%.

Which growth does the source give for `CCCCCCCC/C=C/CCCCCCCC1=NC(C)(C)CN1CCO` here?
The growth was 59.5%.

Which growth does the source give for `CN(CC(=O)N(Cc1ccc(C2CCCCC2)cc1)c1ccc(C(=O)O)cc1)S(=O)(=O)c1c(F)c(F)c(F)c(F)c1F` here?
The growth was 102%.

For `CCN(CC)CCCNCCCNc1cc(OC)cc2cccnc12`, which growth is on record?
Its growth is 112%.
